The results in this text go back to PubChem BioAssay (NCI).

Compounds without any hit were thinned out: in the full panel of roughly 83,000, 20% have a hit.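 Single-dose data. Exposure time 48 hours. Values below 10 considered active.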 A number with no mark means an inactive call. Activity calls are given as the source filed them.

Test systems include NCI/ADR-RES ovarian; T-47D breast; BT-549 breast; MDA-MB-435 melanoma; SW-620 colon; MCF7 breast; HCT-116 colon; HCC-2998 colon; KM12 colon.
Holding throughout (experiment): NCI-60 one-dose screen, 48 h (100 = growth as untreated, 0 = no growth, -100 = all killed)
What all share (settings): 10 µM unless noted

Regarding `CC(C)(C)N1CC1C#N` (stereo unspecified), the growth with NCI/ADR-RES ovarian was 106%; with T-47D breast, 89.3%; with BT-549 breast, 103%; in the assay on MDA-MB-435 melanoma it was 108%; in the assay on SW-620 colon, 103%; with MCF7 breast it was 100%. Further, the growth was 100% in the assay with HCT-116 colon, 98.8% in the assay on HCC-2998 colon and 99.2% in the assay with KM12 colon.
For `Cc1ccc(Nc2nc3c(s2)C2=CC[C@@H]4[C@H](CC[C@]5(C)C(=O)CC[C@@H]45)[C@@]2(C)CC3)cc1`, the growth in the assay with NCI/ADR-RES ovarian was 57.2%; in the assay with T-47D breast, 43.8%; with BT-549 breast, 24.7%; in the assay on MDA-MB-435 melanoma, 44.3%; with SW-620 colon, 0.485% (active); with MCF7 breast, 13.9%. Further, the growth in the assay with HCT-116 colon is -25.4% (active); in the assay with HCC-2998 colon, 78.2%; with KM12 colon it was 34.7%.
Consider `CCn1cnc2c(Nc3cccc(Cl)c3)nc(N[C@@H]3CCCC[C@@H]3N)nc21`, for which the growth was 11% in the assay with NCI/ADR-RES ovarian; 0.53% (active) in the assay with T-47D breast; 61.7% with BT-549 breast; 11.4% in the assay on MDA-MB-435 melanoma; -4.4% (active) in the assay on SW-620 colon; 4.02% (active) in the assay on MCF7 breast. The growth with HCT-116 colon is 0.716% (active); in the assay with HCC-2998 colon, 2.16% (active); in the assay with KM12 colon it was -2.18% (active).
As to `Clc1cccc(N2COOC3(OOC2)C2CC4CC(C2)CC3C4)c1`, the growth in the assay with NCI/ADR-RES ovarian is 44.4%; with T-47D breast, 69.4%; in the assay on BT-549 breast, 88%; with MDA-MB-435 melanoma it was 73.3%; in the assay with SW-620 colon it was 95.5%; with MCF7 breast, 93.1%. Moreover, the growth with HCT-116 colon was 88.2%; in the assay on HCC-2998 colon, 98.1%; in the assay on KM12 colon, 65.7%.
`COc1cc(NCCCN=C(N)N)c2ncccc2c1`: the growth with NCI/ADR-RES ovarian was 108%; in the assay with T-47D breast, -0.911% (active); in the assay with BT-549 breast, 65.9%; in the assay on MDA-MB-435 melanoma, 103%; with SW-620 colon it was 92.8%; in the assay on MCF7 breast, -51.3% (active). The growth in the assay on HCT-116 colon was 78.1%; in the assay with HCC-2998 colon it was 94.3%; in the assay on KM12 colon, 49.3%.
Regarding `C[N+](C)(C)Cc1cc(Cl)ccc1O`, the growth is 104% in the assay on NCI/ADR-RES ovarian; 99.4% with T-47D breast; 91.9% with BT-549 breast; 106% in the assay with MDA-MB-435 melanoma; 97.9% in the assay on SW-620 colon; 104% with MCF7 breast. In addition, the growth with HCT-116 colon is 106%; in the assay on HCC-2998 colon, 104%; in the assay on KM12 colon it was 108%.
Turning to `O=P1(NCCCl)OCCCN1CCCl` (stereo unspecified), the growth with NCI/ADR-RES ovarian is 110%; with T-47D breast, 105%; with BT-549 breast it was 104%; in the assay on MDA-MB-435 melanoma, 107%; with SW-620 colon, 98%; in the assay on MCF7 breast it was 101%. The growth in the assay on HCT-116 colon was 106%; in the assay with HCC-2998 colon, 107%; in the assay with KM12 colon, 103%.
`CC(C)[C@@H]1NC(=O)[C@]2(C)CSC(=N2)c2csc(n2)CNC(=O)C[C@@H](/C=C/CCS)OC1=O`: the growth in the assay on NCI/ADR-RES ovarian is 52%; in the assay with T-47D breast, -17.9% (active); with BT-549 breast, 41.7%; in the assay with MDA-MB-435 melanoma, 5.9% (active); in the assay on SW-620 colon, 1.33% (active); in the assay with MCF7 breast, 13.9%. In addition, the growth was -34.8% (active) in the assay on HCT-116 colon, -48% (active) in the assay on HCC-2998 colon and 1.21% (active) with KM12 colon.
As for `CC(C)OC(=O)[C@H](C)NP(=O)(Oc1ccccc1)C1CCCN(O)C1=O` (stereo partly specified), the growth in the assay with NCI/ADR-RES ovarian is 98.4%; with T-47D breast, 94.5%; in the assay on BT-549 breast, 95%; with MDA-MB-435 melanoma, 96.1%; in the assay with SW-620 colon it was 93.1%; in the assay with MCF7 breast it was 94.5%. Moreover, the growth was 89.6% in the assay on HCT-116 colon, 97.2% in the assay with HCC-2998 colon and 94.5% in the assay on KM12 colon.
Regarding `O=C1N[C@@H]2[C@@H](O)[C@@H](O)[C@H](O)C[C@H]2c2cc3c(c(O)c21)OCO3`, the growth was 1.95% (active) in the assay with NCI/ADR-RES ovarian; -8.46% (active) in the assay with T-47D breast; -12.5% (active) in the assay on BT-549 breast; -42.2% (active) in the assay on MDA-MB-435 melanoma; -0.0451% (active) in the assay on SW-620 colon; 1.73% (active) in the assay with MCF7 breast. Besides, the growth in the assay with HCT-116 colon is -1.49% (active); in the assay on HCC-2998 colon it was -22.8% (active); with KM12 colon it was -11.5% (active).
Turning to `C[C@]12CCc3nc(Nc4ccccc4F)sc3C1=CC[C@@H]1[C@@H]2CC[C@]2(C)C(=O)CC[C@@H]12`, the growth in the assay with NCI/ADR-RES ovarian was 73.9%; with T-47D breast, 37.5%; with BT-549 breast, 66.2%; with MDA-MB-435 melanoma, 52.5%; in the assay with SW-620 colon, -12.6% (active); in the assay on MCF7 breast, 12.5%. Also, the growth is -22.4% (active) in the assay on HCT-116 colon, 80.1% in the assay with HCC-2998 colon and 42.5% with KM12 colon.
`COC(=O)CC12CC(NC(=O)c3csc([C@@H](C[C@H](C(C)C)N(C)C(=O)[C@@H](NC(=O)[C@H]4CCCCN4C)C(C)C)OC(C)=O)n3)(C1)C2`: the growth in the assay with NCI/ADR-RES ovarian is -24.1% (active); in the assay with T-47D breast it was 64.4%; with BT-549 breast it was -19.8% (active); in the assay on MDA-MB-435 melanoma it was -39.8% (active); with SW-620 colon it was 29%; in the assay on MCF7 breast it was 20.4%. Besides, the growth was 9.61% (active) in the assay on HCT-116 colon, 10.5% with HCC-2998 colon and 11.1% in the assay on KM12 colon.
As for `COc1ccc(O)c(CNC(=O)CN2CCCC2=O)c1`, the growth in the assay with NCI/ADR-RES ovarian is 97.8%; in the assay on T-47D breast, 99.4%; with BT-549 breast it was 98.7%; with MDA-MB-435 melanoma, 101%; with SW-620 colon it was 101%; in the assay with MCF7 breast it was 102%. Besides, the growth in the assay with HCT-116 colon was 98.8%; in the assay on HCC-2998 colon it was 98.6%; in the assay on KM12 colon it was 101%.
For the molecule `COc1ccc(Nc2ccnc3cc(Cl)ccc23)cc1CN(CCCl)CCCl`, the growth in the assay on NCI/ADR-RES ovarian was -40.4% (active); in the assay with T-47D breast it was -7.47% (active); in the assay with BT-549 breast, -50.6% (active); in the assay with MDA-MB-435 melanoma, -88.3% (active); with SW-620 colon it was -28.6% (active); in the assay on MCF7 breast it was -10.7% (active). Further, the results for the growth with HCT-116 colon, in the assay with HCC-2998 colon and with KM12 colon were -79.8% (active), -79.5% (active) and -62.6% (active), respectively.
